# Reference: PMC7862700, “An all-to-all approach to the identification of sequence-specific readers for epigenetic DNA modifications on cytosine”
# What was measured:
# Test in all cases: DAPPL (digital affinity profiling via proximity ligation, sequencing); 10 mM Tris-HCl pH 7.5, 50 mM NaCl, 1 mM DTT, 4% glycerol, room temperature, 30 min; GST-TFs on glutathione beads, 16-mer random dsDNA library, 0.1% formaldehyde crosslink after washing; high values mean tight binding
# FLI1 = biological target: T1, FLI1 (Homo sapiens, UniProt Q01543 1-452); conditions: protein: recombinant; tags: N-terminal GST; dsDNA, one strand shown
# T1 sequence: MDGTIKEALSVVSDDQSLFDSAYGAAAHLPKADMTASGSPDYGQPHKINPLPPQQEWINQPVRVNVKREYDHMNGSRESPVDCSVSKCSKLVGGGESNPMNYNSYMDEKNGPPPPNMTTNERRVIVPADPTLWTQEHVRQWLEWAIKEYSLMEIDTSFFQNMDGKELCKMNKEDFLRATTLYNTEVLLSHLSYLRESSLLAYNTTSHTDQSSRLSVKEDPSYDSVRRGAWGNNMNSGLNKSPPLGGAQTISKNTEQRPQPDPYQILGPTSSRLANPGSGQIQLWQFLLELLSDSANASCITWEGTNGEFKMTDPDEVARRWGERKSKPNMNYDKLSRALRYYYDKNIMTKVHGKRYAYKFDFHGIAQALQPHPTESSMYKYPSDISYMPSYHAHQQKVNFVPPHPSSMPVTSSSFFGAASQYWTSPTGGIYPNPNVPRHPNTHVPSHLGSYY
# How it was run: (§1)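 GST fusions of human transcription factors were expressed in yeast and captured with glutathione beads. Once given DNA barcodes and pooled alongside a tag-only sample, they were incubated for 30 min at room temperature with 200 nmole of a random double-stranded 16-mer DNA library in Tris/NaCl/DTT/glycerol buffer, then washed, crosslinked (0.1% formaldehyde), proximity-ligated, PCR-amplified and sequenced on an Illumina NextSeq500. The binding signal of each hexamer is its read frequency for a factor divided by its frequency for the tag-only sample.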
# ELK1 = biological target: T2, ELK1 (Homo sapiens, UniProt P19419 1-428); conditions: protein: recombinant; tags: N-terminal GST; dsDNA, one strand shown
# T2 sequence: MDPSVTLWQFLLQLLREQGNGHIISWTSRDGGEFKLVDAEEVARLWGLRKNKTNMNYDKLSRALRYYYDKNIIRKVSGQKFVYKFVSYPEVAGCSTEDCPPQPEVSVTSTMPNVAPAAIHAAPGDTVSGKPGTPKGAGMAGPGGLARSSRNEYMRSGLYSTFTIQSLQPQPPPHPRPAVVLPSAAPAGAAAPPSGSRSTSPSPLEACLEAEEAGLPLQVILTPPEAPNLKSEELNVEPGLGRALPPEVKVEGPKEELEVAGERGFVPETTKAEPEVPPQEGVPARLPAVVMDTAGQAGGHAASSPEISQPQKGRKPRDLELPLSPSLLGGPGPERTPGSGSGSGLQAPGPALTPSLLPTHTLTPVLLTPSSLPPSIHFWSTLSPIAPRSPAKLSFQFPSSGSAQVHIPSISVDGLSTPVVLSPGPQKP
# How it was run: as §1
# GABPA = biological target: T3, GABPA (Homo sapiens, UniProt Q06546 1-454); conditions: protein: recombinant; tags: N-terminal GST; dsDNA, one strand shown
# T3 sequence: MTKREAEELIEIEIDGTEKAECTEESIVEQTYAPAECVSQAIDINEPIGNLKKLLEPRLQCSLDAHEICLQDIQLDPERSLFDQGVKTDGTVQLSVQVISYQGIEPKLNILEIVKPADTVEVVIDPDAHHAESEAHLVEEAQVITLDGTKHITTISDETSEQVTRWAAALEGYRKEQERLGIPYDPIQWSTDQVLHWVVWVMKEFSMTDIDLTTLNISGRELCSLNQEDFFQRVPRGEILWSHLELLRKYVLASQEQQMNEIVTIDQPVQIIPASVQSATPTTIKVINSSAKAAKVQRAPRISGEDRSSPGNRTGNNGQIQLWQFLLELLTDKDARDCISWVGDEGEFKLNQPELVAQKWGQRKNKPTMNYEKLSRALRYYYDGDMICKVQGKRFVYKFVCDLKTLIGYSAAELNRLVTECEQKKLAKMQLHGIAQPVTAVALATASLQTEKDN
# How it was run: as §1
# ERG = biological target: T4, ERG (Homo sapiens, UniProt P11308 1-479); conditions: protein: recombinant; tags: N-terminal GST; dsDNA, one strand shown
# T4 sequence: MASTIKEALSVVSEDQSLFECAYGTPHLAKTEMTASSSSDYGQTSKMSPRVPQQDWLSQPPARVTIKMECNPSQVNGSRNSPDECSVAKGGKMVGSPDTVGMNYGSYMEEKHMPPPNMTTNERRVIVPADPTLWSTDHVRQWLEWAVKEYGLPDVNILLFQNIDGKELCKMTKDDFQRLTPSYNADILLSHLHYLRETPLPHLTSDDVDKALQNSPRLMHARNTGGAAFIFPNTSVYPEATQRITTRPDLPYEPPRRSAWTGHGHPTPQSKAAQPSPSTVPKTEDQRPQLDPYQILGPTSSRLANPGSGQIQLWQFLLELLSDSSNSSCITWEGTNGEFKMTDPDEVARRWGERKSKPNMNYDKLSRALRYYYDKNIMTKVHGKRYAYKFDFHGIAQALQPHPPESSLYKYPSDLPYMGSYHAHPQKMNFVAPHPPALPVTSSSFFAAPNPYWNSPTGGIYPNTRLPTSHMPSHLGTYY
# How it was run: as §1
# ELF1 = ELF1 (Homo sapiens, UniProt P32519 1-619); conditions: protein: recombinant; tags: N-terminal GST; dsDNA, one strand shown
# Chain of ELF1 (P32519 whole entry): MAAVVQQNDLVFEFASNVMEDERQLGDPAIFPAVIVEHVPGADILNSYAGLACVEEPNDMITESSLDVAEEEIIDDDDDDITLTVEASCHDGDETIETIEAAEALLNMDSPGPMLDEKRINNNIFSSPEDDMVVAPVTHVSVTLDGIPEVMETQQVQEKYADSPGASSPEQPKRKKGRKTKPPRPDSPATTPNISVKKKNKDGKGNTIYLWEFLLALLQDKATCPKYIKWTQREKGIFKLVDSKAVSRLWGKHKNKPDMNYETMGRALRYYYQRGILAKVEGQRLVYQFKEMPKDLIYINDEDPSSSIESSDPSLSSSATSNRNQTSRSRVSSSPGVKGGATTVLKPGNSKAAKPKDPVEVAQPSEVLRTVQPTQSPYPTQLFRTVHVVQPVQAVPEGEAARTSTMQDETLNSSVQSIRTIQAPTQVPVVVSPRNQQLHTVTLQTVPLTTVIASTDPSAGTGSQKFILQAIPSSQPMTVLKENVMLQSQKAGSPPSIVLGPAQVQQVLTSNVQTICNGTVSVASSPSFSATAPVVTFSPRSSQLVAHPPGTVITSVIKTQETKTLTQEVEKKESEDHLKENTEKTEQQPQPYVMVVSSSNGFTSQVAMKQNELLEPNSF
# How it was run: as §1
# EHF = biological target: T5, EHF (Homo sapiens, UniProt Q9NZC4 1-300); conditions: protein: recombinant; tags: N-terminal GST; dsDNA, one strand shown
# T5 sequence: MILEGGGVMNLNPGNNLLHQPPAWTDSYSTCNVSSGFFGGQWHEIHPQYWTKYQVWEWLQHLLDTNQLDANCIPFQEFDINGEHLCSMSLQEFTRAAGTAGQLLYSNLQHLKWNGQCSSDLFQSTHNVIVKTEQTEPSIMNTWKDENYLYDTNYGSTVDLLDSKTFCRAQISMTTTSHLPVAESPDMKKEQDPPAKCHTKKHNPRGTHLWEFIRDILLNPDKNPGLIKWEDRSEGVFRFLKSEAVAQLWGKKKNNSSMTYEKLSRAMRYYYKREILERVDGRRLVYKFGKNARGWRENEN
# How it was run: as §1
# SPI1 = SPI1 (Homo sapiens, UniProt P17947 1-270); conditions: protein: recombinant; tags: N-terminal GST; dsDNA, one strand shown
# How it was run: as §1
# SPIB = SPIB (Homo sapiens, UniProt Q01892 1-262); conditions: protein: recombinant; tags: N-terminal GST; dsDNA, one strand shown
# Chain of SPIB (Q01892 whole entry): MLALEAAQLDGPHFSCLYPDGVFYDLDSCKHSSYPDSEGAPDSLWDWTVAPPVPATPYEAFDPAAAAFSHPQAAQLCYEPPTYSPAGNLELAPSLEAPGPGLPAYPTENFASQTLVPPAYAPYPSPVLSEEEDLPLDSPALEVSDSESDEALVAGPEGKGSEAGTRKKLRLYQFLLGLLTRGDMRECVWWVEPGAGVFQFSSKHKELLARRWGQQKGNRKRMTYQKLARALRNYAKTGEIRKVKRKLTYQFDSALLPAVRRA
# How it was run: as §1
# ELK3 = biological target: T6, ELK3 (Homo sapiens, UniProt P41970 1-407); conditions: protein: recombinant; tags: N-terminal GST; dsDNA, one strand shown
# T6 sequence: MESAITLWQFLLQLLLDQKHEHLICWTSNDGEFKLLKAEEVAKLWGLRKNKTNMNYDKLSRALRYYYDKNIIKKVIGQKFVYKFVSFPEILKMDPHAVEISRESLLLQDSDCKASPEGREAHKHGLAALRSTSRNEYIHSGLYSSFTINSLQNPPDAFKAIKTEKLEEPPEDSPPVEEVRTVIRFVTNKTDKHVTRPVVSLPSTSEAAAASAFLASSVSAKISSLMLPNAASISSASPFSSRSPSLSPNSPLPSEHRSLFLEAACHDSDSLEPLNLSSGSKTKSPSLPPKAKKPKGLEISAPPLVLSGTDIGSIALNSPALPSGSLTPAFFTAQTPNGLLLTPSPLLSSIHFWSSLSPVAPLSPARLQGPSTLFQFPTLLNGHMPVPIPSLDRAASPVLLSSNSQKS
# How it was run: as §1
# FEV = biological target: T7, FEV (Homo sapiens, UniProt Q99581 1-238); conditions: protein: recombinant; tags: N-terminal GST; dsDNA, one strand shown
# T7 sequence: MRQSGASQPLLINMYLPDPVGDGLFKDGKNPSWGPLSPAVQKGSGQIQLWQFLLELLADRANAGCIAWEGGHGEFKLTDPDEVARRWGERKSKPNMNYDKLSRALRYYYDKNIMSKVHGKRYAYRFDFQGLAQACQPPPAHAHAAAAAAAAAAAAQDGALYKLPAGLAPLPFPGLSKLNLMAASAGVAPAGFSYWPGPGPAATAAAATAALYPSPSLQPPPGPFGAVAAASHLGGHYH
# How it was run: as §1
# ETV5 = ETV5 (Homo sapiens, UniProt P41161 1-510); conditions: protein: recombinant; tags: N-terminal GST; dsDNA, one strand shown
# Chain of ETV5 (P41161 whole entry): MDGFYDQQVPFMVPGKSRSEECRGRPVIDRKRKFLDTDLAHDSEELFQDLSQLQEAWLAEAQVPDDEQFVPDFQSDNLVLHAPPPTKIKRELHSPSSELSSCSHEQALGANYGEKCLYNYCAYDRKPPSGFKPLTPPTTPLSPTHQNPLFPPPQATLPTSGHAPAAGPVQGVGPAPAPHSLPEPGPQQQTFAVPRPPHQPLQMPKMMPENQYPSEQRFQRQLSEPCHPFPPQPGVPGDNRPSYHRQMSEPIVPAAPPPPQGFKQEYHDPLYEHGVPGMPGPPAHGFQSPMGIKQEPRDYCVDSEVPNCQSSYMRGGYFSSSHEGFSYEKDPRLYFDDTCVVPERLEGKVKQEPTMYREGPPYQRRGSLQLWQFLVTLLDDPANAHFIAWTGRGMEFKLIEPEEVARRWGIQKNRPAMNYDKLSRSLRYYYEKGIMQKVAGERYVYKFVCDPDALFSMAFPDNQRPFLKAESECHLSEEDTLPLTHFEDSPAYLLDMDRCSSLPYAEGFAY
# How it was run: as §1
# HSF1 = HSF1 (Homo sapiens, UniProt Q00613 1-529); conditions: protein: recombinant; tags: N-terminal GST; chain copies: 3; dsDNA, one strand shown
# Chain of HSF1 (Q00613 whole entry): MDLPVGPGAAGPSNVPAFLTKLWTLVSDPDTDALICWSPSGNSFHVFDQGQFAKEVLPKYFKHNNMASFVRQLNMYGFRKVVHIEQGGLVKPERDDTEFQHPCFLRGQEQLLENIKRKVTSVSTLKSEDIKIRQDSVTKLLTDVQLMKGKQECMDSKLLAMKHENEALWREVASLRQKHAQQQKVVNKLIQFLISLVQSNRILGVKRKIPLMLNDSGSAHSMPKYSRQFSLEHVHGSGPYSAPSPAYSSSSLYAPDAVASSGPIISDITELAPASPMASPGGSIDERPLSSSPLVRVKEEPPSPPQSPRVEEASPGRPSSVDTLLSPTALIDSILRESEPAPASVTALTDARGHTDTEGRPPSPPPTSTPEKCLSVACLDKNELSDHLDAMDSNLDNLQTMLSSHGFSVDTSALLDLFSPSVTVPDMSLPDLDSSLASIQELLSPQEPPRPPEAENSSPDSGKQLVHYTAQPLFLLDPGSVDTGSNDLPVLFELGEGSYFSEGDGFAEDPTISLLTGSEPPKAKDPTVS
# How it was run: as §1
# SPIC = biological target: T8, SPIC (Homo sapiens, UniProt Q8N5J4 1-248); conditions: protein: recombinant; tags: N-terminal GST; dsDNA, one strand shown
# T8 sequence: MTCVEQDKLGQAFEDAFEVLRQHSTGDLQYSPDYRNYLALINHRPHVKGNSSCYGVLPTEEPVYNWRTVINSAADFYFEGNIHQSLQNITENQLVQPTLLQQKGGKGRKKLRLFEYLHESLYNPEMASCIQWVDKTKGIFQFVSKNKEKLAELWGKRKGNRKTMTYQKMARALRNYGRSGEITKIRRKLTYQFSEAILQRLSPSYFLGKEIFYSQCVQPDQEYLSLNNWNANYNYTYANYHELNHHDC
# How it was run: as §1
# ELF4 = ELF4 (Homo sapiens, UniProt Q99607 1-663); conditions: protein: recombinant; tags: N-terminal GST; dsDNA, one strand shown
# Chain of ELF4 (Q99607 whole entry): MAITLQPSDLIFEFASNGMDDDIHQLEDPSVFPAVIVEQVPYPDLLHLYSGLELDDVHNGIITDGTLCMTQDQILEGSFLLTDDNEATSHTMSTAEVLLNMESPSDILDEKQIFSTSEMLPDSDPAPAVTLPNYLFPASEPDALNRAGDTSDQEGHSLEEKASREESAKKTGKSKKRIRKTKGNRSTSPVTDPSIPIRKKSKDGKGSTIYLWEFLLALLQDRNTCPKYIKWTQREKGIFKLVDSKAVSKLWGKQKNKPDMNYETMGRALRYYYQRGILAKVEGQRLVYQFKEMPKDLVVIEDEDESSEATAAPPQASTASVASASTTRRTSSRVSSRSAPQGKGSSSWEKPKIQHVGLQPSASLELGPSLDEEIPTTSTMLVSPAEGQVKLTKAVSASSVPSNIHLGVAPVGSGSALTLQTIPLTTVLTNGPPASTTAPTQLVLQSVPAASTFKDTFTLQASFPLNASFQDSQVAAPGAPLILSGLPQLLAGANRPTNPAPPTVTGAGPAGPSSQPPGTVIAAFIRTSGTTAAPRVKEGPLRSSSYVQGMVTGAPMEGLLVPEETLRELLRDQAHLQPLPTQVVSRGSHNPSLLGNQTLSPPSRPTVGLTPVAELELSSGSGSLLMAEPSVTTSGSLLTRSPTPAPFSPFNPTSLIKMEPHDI
# How it was run: as §1
# ELK4 = biological target: T9, ELK4 (Homo sapiens, UniProt P28324-2 1-405); conditions: protein: recombinant; tags: N-terminal GST; dsDNA, one strand shown
# T9 sequence: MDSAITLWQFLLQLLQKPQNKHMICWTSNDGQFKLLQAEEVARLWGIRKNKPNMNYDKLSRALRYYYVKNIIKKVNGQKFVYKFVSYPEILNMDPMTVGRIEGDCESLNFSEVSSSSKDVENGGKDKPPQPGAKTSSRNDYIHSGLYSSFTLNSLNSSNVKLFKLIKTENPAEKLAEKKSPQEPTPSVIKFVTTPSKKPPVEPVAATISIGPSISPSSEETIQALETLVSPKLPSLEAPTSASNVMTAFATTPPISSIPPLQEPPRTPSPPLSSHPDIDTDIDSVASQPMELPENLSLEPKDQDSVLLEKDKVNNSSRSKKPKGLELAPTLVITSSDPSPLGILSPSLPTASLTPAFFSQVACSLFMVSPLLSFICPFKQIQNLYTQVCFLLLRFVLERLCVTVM
# How it was run: as §1
# ETV2 = biological target: T10, ETV2 (Homo sapiens, UniProt O00321 1-342); conditions: protein: recombinant; tags: N-terminal GST; dsDNA, one strand shown
# T10 sequence: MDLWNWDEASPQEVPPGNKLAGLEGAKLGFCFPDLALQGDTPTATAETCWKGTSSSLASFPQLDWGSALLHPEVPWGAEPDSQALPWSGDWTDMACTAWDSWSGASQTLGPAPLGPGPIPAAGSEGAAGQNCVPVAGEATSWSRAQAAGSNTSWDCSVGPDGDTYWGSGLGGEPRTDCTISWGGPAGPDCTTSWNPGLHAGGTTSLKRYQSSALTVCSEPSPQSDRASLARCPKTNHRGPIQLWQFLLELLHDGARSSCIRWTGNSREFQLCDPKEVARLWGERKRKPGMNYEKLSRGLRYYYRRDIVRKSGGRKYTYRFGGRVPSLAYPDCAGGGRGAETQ
# How it was run: as §1
# ELF3 = biological target: T11, ELF3 (Homo sapiens, UniProt P78545 1-371); conditions: protein: recombinant; tags: N-terminal GST; dsDNA, one strand shown
# T11 sequence: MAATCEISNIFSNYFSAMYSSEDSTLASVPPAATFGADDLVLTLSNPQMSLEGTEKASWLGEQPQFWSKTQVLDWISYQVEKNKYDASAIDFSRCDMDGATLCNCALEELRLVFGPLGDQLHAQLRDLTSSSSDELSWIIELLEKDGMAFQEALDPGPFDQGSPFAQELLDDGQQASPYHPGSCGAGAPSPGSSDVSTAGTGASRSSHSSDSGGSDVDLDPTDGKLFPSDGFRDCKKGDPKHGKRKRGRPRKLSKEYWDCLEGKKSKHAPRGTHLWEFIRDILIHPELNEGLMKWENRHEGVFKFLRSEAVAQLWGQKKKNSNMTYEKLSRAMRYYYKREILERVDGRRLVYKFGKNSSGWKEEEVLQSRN
# How it was run: as §1
# CRX = CRX (Homo sapiens, UniProt O43186 1-299); conditions: protein: recombinant; tags: N-terminal GST; dsDNA, one strand shown
# Chain of CRX (O43186 whole entry): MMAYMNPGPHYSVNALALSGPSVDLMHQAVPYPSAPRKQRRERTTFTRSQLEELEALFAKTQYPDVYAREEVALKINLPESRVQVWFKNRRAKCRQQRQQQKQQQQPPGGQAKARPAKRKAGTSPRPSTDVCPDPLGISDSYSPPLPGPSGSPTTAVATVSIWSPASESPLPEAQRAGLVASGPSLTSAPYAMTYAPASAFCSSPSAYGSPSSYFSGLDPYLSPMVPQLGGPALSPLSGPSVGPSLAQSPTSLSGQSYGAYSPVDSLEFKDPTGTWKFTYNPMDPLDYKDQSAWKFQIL
# How it was run: as §1
# ETV1 = ETV1 (Homo sapiens, UniProt P50549 1-477); conditions: protein: recombinant; tags: N-terminal GST; dsDNA, one strand shown
# Chain of ETV1 (P50549 whole entry): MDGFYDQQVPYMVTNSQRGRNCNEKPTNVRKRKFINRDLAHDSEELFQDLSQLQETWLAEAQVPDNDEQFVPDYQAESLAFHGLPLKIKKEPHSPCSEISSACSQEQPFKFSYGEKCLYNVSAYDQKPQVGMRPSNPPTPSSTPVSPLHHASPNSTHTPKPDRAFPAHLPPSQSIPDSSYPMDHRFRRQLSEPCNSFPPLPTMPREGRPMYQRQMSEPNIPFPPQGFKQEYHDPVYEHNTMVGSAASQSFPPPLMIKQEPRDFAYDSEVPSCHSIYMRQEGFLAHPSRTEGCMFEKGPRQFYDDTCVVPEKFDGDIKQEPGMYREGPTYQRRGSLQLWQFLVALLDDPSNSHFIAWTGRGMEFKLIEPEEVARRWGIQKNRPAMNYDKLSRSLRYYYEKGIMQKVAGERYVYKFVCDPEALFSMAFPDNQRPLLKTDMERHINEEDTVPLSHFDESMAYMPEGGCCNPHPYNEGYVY
# How it was run: as §1
sequence,measurement,setting,value
TCGACC,binding signal,FLI1,"1.28 fold enrichment (6-mer frequency, TF over GST control)"
same,binding signal,ELK1,"1.32 fold enrichment (6-mer frequency, TF over GST control)"
same,binding signal,GABPA,"1.4 fold enrichment (6-mer frequency, TF over GST control)"
same,binding signal,ERG,"1.27 fold enrichment (6-mer frequency, TF over GST control)"
same,binding signal,ELF1,"1.29 fold enrichment (6-mer frequency, TF over GST control)"
same,binding signal,EHF,"1.23 fold enrichment (6-mer frequency, TF over GST control)"
same,binding signal,SPI1,"1.29 fold enrichment (6-mer frequency, TF over GST control)"
same,binding signal,SPIB,"1.28 fold enrichment (6-mer frequency, TF over GST control)"
same,binding signal,ELK3,"1.35 fold enrichment (6-mer frequency, TF over GST control)"
same,binding signal,FEV,"1.32 fold enrichment (6-mer frequency, TF over GST control)"
same,binding signal,ETV5,"1.27 fold enrichment (6-mer frequency, TF over GST control)"
same,binding signal,HSF1,"1.23 fold enrichment (6-mer frequency, TF over GST control)"
same,binding signal,SPIC,"1.17 fold enrichment (6-mer frequency, TF over GST control)"
same,binding signal,ELF4,"1.39 fold enrichment (6-mer frequency, TF over GST control)"
same,binding signal,ELK4,"1.11 fold enrichment (6-mer frequency, TF over GST control)"
same,binding signal,ETV2,"1.35 fold enrichment (6-mer frequency, TF over GST control)"
same,binding signal,ELF3,"1.23 fold enrichment (6-mer frequency, TF over GST control)"
same,binding signal,CRX,"1.11 fold enrichment (6-mer frequency, TF over GST control)"
same,binding signal,ETV1,"1.25 fold enrichment (6-mer frequency, TF over GST control)"
